Source: PubChem (National Center for Advancing Translational Sciences (NCATS))
IL1B secr inh: inhibitors of inflammasome signaling (IL-1 beta secretion). THP-1 LPS/ATP IL-1B secretion, AlphaLISA, 16 h; hits give low values. activity change, % at 57.5 µM. actives 4.7% (n = 360,000). AID 743279; in the data active = activity change below about -50%; inconclusive = mostly about -30% to -49%; also: % is scaled to controls: 0 for no effect and ±100 for the full control effect
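THP-1 cells pretreated 1 hr with compounds (up to 57.5 uM final), then stimulated with LPS (250 ng/mL final) plus ATP (1.25 mM final); secreted IL-1B measured by AlphaLISA after 16 hr, decreased signal indicating inhibition.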
TGFb SMAD3 inh: blocks TGF-b signaling. HepG2 CAGA-GFP TGF-b/SMAD3 reporter, GFP fluorescence, 18 h; TGF-beta stimulated, 500 pg/mL final. Potency, µM (highest dose often 46.1 µM), inactives show top-dose activity, negative = inhibition, most hits filed as inhibitors. actives 1.2% (n = 410,000). AID 588855; also: potency is read from the fitted curve at half-maximal effect; % is scaled to controls: 0 for no effect and ±100 for the full control effect; nearly all actives have a fitted effect of over 65% in size
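Read-out: total well GFP (ex488/em500-530) summed from mean per-cell fluorescence. Cells: HEPG2 CAGA-GFP, 1% FBS DMEM, 18 h at 37 degrees C with 500 pg/mL final TGF-beta. Unstimulated wells served as the full-inhibition control; stimulated DMSO wells = 0%.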
TDP1 cell CPT: growth inhibition of DT40 Tdp1-/-;hTDP1 cells with camptothecin (screen for TDP1 inhibitors) | chicken DT40 Tdp1-/-;hTDP1 cells + 20 nM CPT, ATP luminescence, 48 h | Potency, µM (top dose mostly 46.2 µM), inactives show at the top dose activity change, negative = growth inhibition, most hits filed as inhibitors | actives 12% (n = 420,000); also: potency is read from the fitted curve at half-maximal effect; % is scaled to controls: 0 for no effect and ±100 for the full control effect; nearly all actives have a fitted effect of over 55% in size
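Chicken DT40 Tdp1-/- cells complemented with human TDP1, 400 cells/well, exposed to compounds plus 20 nM camptothecin for at least 48 h at 37 C; viability read as ATP content by CellTiter-Glo luminescence.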
TDP1 cell noCPT: qHTS for Inhibitors of human tyrosyl-DNA phosphodiesterase 1 (TDP1): qHTS in cells in absence of CPT. DT40 Tdp1-/- hTDP1 cells, no CPT, ATP luminescence, 48 h. Potency, µM (doses to about 46.2 µM), inactives show at the highest dose activity change, negative = growth inhibition, actives largely listed as inhibitors. actives 15% (n = 420,000); also: potency is read from the fitted curve at half-maximal effect; % is scaled to controls: 0 for no effect and ±100 for the full control effect; nearly all actives have a fitted effect of over 55% in size
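Seeded 400 DT40-hTDP1 cells/well (vehicle DMSO, no 20 nM CPT); pinned compounds; ≥48 hr at 37 °C; CellTiter-Glo luminescence as viability measure.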
HepG2 tox: counter-screen for TGF-b inhibitors: cytotoxicity in HepG2 cells; HepG2 CAGA-GFP viability, ATP luminescence, 18 h; Potency, µM (series often up to 46.1 µM), for the others: at the highest dose activity change, negative = cytotoxicity, actives largely listed as cytotoxic; actives 0.76% (n = 410,000); AID 588856; also: potency is read from the fitted curve at half-maximal effect
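HepG2 CAGA-GFP cells (1000/well, DMEM with 1% FBS) received compound, then TGF-beta at 500 pg/mL final, and were incubated 18 hours at 37 degrees C. Viability was read by CellTiter-Glo luminescence. Media-only wells were set as complete cell-killing and DMSO as no toxicity.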
S-ASM inh: blocks human secretory acid sphingomyelinase; Potency, µM (titrated, usually from 57.5 µM), without a hit: top-dose activity change, negative = inhibition, hits mostly inhibitors; AID 504937; placental ASM, HMU-PC fluorogenic substrate, 60 min; actives 0.006% (n = 340,000); also: potency is read from the fitted curve at half-maximal effect
Target sequence (P17405 47-631 limits assumed): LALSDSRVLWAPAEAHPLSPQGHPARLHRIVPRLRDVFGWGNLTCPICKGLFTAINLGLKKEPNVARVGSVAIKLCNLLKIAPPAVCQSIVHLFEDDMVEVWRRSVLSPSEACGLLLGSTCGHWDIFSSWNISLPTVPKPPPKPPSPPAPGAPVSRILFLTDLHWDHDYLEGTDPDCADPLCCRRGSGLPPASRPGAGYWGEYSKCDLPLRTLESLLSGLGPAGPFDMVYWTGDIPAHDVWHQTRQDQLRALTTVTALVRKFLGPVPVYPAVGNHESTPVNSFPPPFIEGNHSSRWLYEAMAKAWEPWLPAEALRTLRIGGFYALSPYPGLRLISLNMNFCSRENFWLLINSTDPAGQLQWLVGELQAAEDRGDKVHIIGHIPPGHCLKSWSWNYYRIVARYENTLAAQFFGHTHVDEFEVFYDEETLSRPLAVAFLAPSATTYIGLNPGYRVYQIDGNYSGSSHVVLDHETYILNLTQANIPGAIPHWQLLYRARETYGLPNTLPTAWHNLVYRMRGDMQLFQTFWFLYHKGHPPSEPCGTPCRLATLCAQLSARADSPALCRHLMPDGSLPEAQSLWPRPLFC
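Fluorogenic HMU-PC substrate (9 uM final) is turned over by placental ASM in 60 min at 37 C after a 10 min compound preincubation. Reaction ended by alkaline stop (pH 10), with fluorescence read at 386/447 nm.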
An asterisk follows results filed as active; i = inactive; ? = inconclusive; . = no result shown; [ ] = dose if it differs, or a comment. In the library only some 19% were active in any assay of this set; here they are far more common. Unless noted, calls follow the shape of the dose curve; as a rule, active = well fitted curve in the direction sought with a large enough effect; inconclusive = small, poorly fitted or top-dose-only effect, or another doubt; inactive = no such curve, though single readings can be large; an effect the other way counts as inactive or inconclusive.

SMILES	IL1B secr inh	TGFb SMAD3 inh	TDP1 cell CPT	TDP1 cell noCPT	HepG2 tox	S-ASM inh
Cc1cc2c(cc1C)NC(CC(=O)Nc1ccccc1SC(F)(F)F)C(=O)N2 (stereo unspecified)	.	22%	?	16µM*	7%	.
CCOc1ccccc1OCCN1CCC(Cc2ccccc2)CC1	-4	2%	-19%	?	-19%	-4%
O=C(CC1c2ccccc2C=C(c2ccsc2)N1c1ccc(-c2cccnc2)cc1)C1CC1 (stereo unspecified)	-13	.	?	18µM*	.	.
O=[N+]([O-])c1ccc(Cc2ccc([N+](=O)[O-])cc2)cc1	39	0%	-17%	-15%	-10%	-5%
CC(=O)c1cccc(NC(=O)Cn2c(=O)oc3cc(S(=O)(=O)NC4CCCC4)ccc32)c1	.	?	?	?	5%	.
COc1ccc(-n2c(SCc3nc(-c4ccc(Cl)cc4)no3)nnc2-c2ccncc2)cc1	.	-1%	?	?	0%	.
c1ccc(Cn2c(Cn3c(-c4cnccn4)nc4ccccc43)nc3ccccc32)cc1	-14	.	26µM*	?	.	.
N/C(=N\S(=O)(=O)c1cccs1)c1ccccc1	-15	4%	-6%	-16%	5%	9%
Cc1cccc(NC(=O)c2nc[nH]c2C(=O)NCCCNC(=O)c2[nH]cnc2C(=O)Nc2cccc(C)c2)c1	-1	2%	-2%	?	-6%	-6%
CN(C)c1ccc(NC(=O)Nc2ccc3c(c2)c(=O)n(C)n3Cc2ccc(Cl)cc2)cc1	?	2%	?	?	-11%	.
CS(=O)(=O)N1CCC(C(=O)Nc2cccc(C(F)(F)F)c2)CC1	-12	-30%	-2%	-23%	-11%	-1%
CN1CCN(c2nc3ccccn3c(=O)c2C=O)CC1	5	-14%	11%	-4%	14%	18%
Cc1c(CC(=O)NCCc2ccccc2F)c(=O)oc2cc(O)c(Cl)cc12	.	3%	-17%	-20%	2%	.
CCCCCNC(=O)C(c1ccc(OC)cc1)n1c(=O)c(-c2ccco2)nc2ccccc21 (stereo unspecified)	0	.	16µM*	12µM*	.	.
COc1ccccc1NC(=O)CSc1nnc(NC(=O)NC2CCCCC2)s1	.	18µM*	?	?	-17%	.
Nc1c(C(=O)c2ccc(F)cc2)sc(Nc2ccccc2F)c1S(=O)(=O)c1ccc(Br)cc1	.	?	5.2µM*	8.2µM*	-27%	.
N#CC1=C2SCN(C3CCCCC3)CN2C(=O)CC1c1ccc(F)cc1 (stereo unspecified)	.	-16%	?	16µM*	-29%	.
Clc1nc(Nc2ccccc2)nc(Nc2ccccc2)n1	-100*	-11%	-4%	-21%	-25%	-4%
CCn1nc(C(=O)NC2=NCCS2)c2ccccc2c1=O	3	-17%	-17%	-12%	-23%	0%
O=C(N/N=C/c1c(Cl)cccc1Cl)c1ccc(F)cc1	23	-18%	-10%	-17%	-4%	-2%
N#Cc1ccccc1NCC(=O)N1CCN(S(=O)(=O)c2ccccc2)CC1	-15	5%	-27%	-14%	-30%	3%
CCOc1ccc(NC(=O)c2cc3cc4cc(OC)ccc4nc3s2)cc1	.	-19%	-83%	4.6µM*	-26%	.
CC(C)c1ccc(O)c(NC(=S)NC(=O)c2cccnc2)c1	12	-21%	4.6µM*	18µM*	9%	-5%
COc1ccc(CNCC(O)(c2ccc(F)cc2)c2ccc(F)cc2)cc1OC	?	?	?	16µM*	-41%	1%
COc1ccc(C(=O)N2CC(=O)Nc3ccc(F)cc3C2c2ccc(F)cc2)c(OC)c1 (stereo unspecified)	.	0%	?	?	8%	.
SMILES	IL1B secr inh	TGFb SMAD3 inh	TDP1 cell CPT	TDP1 cell noCPT	HepG2 tox	S-ASM inh
COc1cccc2c1Oc1nc(-c3ccccc3)nc(SCC(=O)N3CCCCC3)c1C2	.	?	?	?	-7%	.
O=S1(=O)c2ccc(Br)cc2N2CC[C@H](C2)N1Cc1ccc(Cl)cc1	62	-17%	1.3µM*	1.6µM*	-11%	-7%
CCCCCc1cc(=O)oc2c(C(CCN3CCCC(C)C3)c3ccc(OC)cc3)c(OC)cc(OC)c12 (stereo unspecified)	-54*	?	?	23µM*	11µM*	-13%
Cc1ccc(S(=O)(=O)c2nnn3c2nc(NCc2ccc4c(c2)OCO4)c2sccc23)cc1	.	20%	?	13µM*	-9%	.
CCC(=O)N1c2ccccc2CC1C(=O)NCCN1CCN(c2cccc(C(F)(F)F)c2)CC1 (stereo unspecified)	.	-7%	16µM*	29µM*	-1%	.
O=C(c1ccccc1Cl)N1N=C(c2ccc(Br)cc2)CC1c1nc2ccccc2[nH]1 (stereo unspecified)	-67*	-22%	?	16µM*	-13%	-29%
O=[N+]([O-])c1ccc(N2CCN(c3ccccc3Cl)CC2)cn1	-1	-1%	18µM*	21µM*	-2%	-4%[11.5 µM]
COc1ccc(OCC(=O)Nc2ccccc2-c2ccccc2)cc1	21	-16%	?	?	-22%	2%
COc1cc(CCNC(=O)c2ccccc2NC(=O)C2=C(C)OCCS2)cc(OC)c1OC	-16	-18%	-67%	?	-1%	2%
CCOc1ccc(-c2nonc2NC(=O)c2ccccc2C)cc1	.	-1%	?	?	-25%	.
CS(=O)(=O)Nc1cccc(NC(=O)C2Cc3c(-c4cccc(C(N)=O)c4)ccnc3O2)c1 (stereo unspecified)	-10	25%	-14%	-3%	-7%	.
Cc1ccc2onc(CC(=O)N3CCN(c4cc(Cl)ccc4C)CC3)c2c1	.	?	?	16µM*	-17%	.
COc1ccc2c(ccc[n+]2CC(=O)c2ccccc2)c1	31	3%	?	5%	-4%	58%
COc1cc2c(cc1C1C(C#N)=C(N)OC3=C1C(=O)CC(C)(C)C3)OCO2 (stereo unspecified)	-11	-16%	12%	6%	-10%	-7%
CCC(Cc1ccccc1)NC(=O)c1csc2c1CCCCC2 (stereo unspecified)	.	-25%	13µM*	?	-14%	.
O=C(CSc1nc2cc(Cl)ccc2s1)N1CCCc2ccccc21	-3	?	?	14µM*	-31%	-6%
CC1CCN(CCOc2ccccc2-c2ccccc2)CC1	-28	-25%	11%	?	-12%	0%
CC(OC(=O)CCc1nc2ccccc2c(=O)[nH]1)C(=O)Nc1ncc(Cl)cc1Cl (stereo unspecified)	-77*	-2%	-21%	-5%	-4%	-1%
NC(=O)c1ccccc1NC(=O)CN1CCN(Cc2ccccc2)CC1	9	-3%	-8%	-3%	-4%	0%
CCN(CC)C(=O)c1sc2c(c1C)c(=O)n(-c1ccc(C)c(C)c1)c(=O)n2CC(=O)Nc1ccc(F)cc1	.	-1%	-27%	?	-58%	.
